Compounds without any hit were thinned out: in the full panel of roughly 83,000, 20% have a hit.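 How to read the values: 0–100, growth inhibition (40 = 60% inhibited); 0, no net growth; -100 to 0, cell death (-40 = 40% of starting cells died; -100 = all dead).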 Values without a mark were called inactive. Activity calls are given as the source filed them. How the source made its calls: active means growth percent below 10; inactive means the rest.
Tests used:
Experiment in all cases: NCI-60 one-dose screen, 48 h (100 = growth as untreated, 0 = no growth, -100 = all killed)
Details in all cases: 10 µM unless noted
[1] = test system: NCI-H23 lung
[2] = test system: NCI-H226 lung
[3] = test system: NCI-H322M lung
[4] = test system: HOP-62 NSCLC
[5] = test system: NCI-H460 lung
[6] = test system: HOP-92 NSCLC
[7] = test system: NCI-H522 lung
[8] = test system: A549/ATCC NSCLC
[9] = test system: 786-0 renal
[10] = test system: COLO 205 colon

Row | SMILES | growth [1] | growth [2] | growth [3] | growth [4] | growth [5] | growth [6] | growth [7] | growth [8] | growth [9] | growth [10]
1 | COc1cc2nccc(Oc3ccc(NC(=O)Nc4cc(C)on4)c(Cl)c3)c2cc1OC | 28.8% | 23.1% | 32.9% | 18.4% | 14.5% | -55.9% (active) | 11.1% | 4.95% (active) | 16.1% | -25.4% (active)
2 | CNC(=O)c1cc(COc2nnc(Nc3ccc(Cl)cc3)c3ccoc23)ccn1 | 62.2% | 21.3% | 45.4% | -75.2% (active) | 31.2% | -5.53% (active) | 10.4% | 35.3% | -27.1% (active) | 72.4%
3 | COc1ccc(C(=O)c2cc(OC)c(OC)c(OC)c2)cc1/C=C/C(=O)c1ccc(F)cc1 | 79.7% | 90.4% | 85.5% | 95.5% | 92.9% | 69.2% | 18.5% | 90.7% | 77.4% | 79.3%
4 | Cn1cnc2c(F)c(Nc3ccc(Br)cc3F)c(C(=O)NOCCO)cc21 | 22% | 56.6% | 18.9% | 32.7% | 62.6% | -4.91% (active) | 60.9% | 30.9% | 67.4% | -2.54% (active)
5 | C=C1C(=O)O[C@H]2[C@H]1CC/C(CNC(=O)c1cc3cc(OC)ccc3[nH]1)=C\CC[C@@]1(C)O[C@@H]21 | -54.8% (active) | -40.5% (active) | 65.4% | 46.9% | 19.3% | -67.3% (active) | -67.5% (active) | 18.5% | -67.2% (active) | -73.6% (active)
6 | Nc1nc(Nc2ccccc2)c(C=Nc2ccccc2)c(=O)[nH]1 | 88.5% | 86.5% | 93.3% | 73.7% | 102% | 66.8% | 57.9% | 89.6% | 93.5% | 107%
7 | CCN1CCN(CCCN(C[C@H]2Cc3ccccc3CN2)[C@H]2CCCc3cccnc32)CC1 | 101% | 83.7% | 79.7% | 65.2% | 89.8% | 60.3% | 89.3% | 90.9% | 83.3% | 97.2%
8 | Cc1nc(NC(=O)N2CCC[C@H]2C(N)=O)sc1-c1ccnc(C(C)(C)C(F)(F)F)c1 | 57.9% | 71% | 6.7% (active) | 49.4% | 24% | -4.57% (active) | 33.6% | 21% | 59.5% | 13.7%
9 | CC[C@H](Nc1ncnc2nc[nH]c12)c1nc2cccc(F)c2c(=O)n1-c1ccccc1 | 93% | 93.3% | 42.9% | 75.6% | 79.9% | 49.2% | 22.4% | 43.2% | 37.5% | 96.1%
10 | C=CCN(/C=C1/C(=O)O[C@H](COC)[C@@]2(C)C1=C(O)C(=O)C1=C2[C@H](OC(C)=O)C[C@]2(C)C(=O)CC[C@@H]12)CC=C | 36.7% | 24% | -15.1% (active) | 16.5% | 11.2% | -3.58% (active) | 13.5% | 4.59% (active) | 4.54% (active) | 17.7%
11 | Nc1c(C(=O)c2ccccc2)sc2nc(-c3cccs3)ccc12 | 36.8% | 63.5% | 51.1% | 44.5% | 12.1% | 69.6% | -25.7% (active) | 19.6% | 51.7% | -21.8% (active)
12 | Cc1cc(Nc2ncc(Cl)c(Nc3ccccc3S(=O)(=O)C(C)C)n2)c(OC(C)C)cc1C1CCNCC1 | -86.5% (active) | -64.8% (active) | -93.9% (active) | -94.5% (active) | -86.5% (active) | -92.3% (active) | -89.3% (active) | -99.8% (active) | -91.2% (active) | -88.2% (active)
13 | COC(=O)[C@]12CC[C@@H](C)[C@H](C)[C@@H]1C1=CC[C@@H]3[C@@]4(C)C[C@@H](OC(=O)/C=C/c5ccccc5)[C@H](O)[C@@](C)(CO)[C@@H]4[C@H](O)C[C@@]3(C)[C@]1(C)CC2 | 4.71% (active) | 0.734% (active) | 37.9% | 11.6% | -39.6% (active) | -3.66% (active) | -59.6% (active) | 5.1% (active) | -29% (active) | -58.6% (active)
14 | O=S1(=O)OC(c2ccc(O)c(Cl)c2)(c2ccc(O)c(Cl)c2)c2ccccc21 | 97.8% | 93.9% | 107% | 99.5% | 101% | 60.6% | 93.4% | 99.1% | 110% | 103%
15 | CCN1CCN(Cc2ccc(-c3cc4c(N[C@H](C)c5ccccc5)ncnc4[nH]3)cc2)CC1 | 42.3% | 50.9% | -2.25% (active) | 28.5% | 21.9% | 21.4% | 6.19% (active) | 17.5% | 50.3% | -21.4% (active)
16 | CC(=Nc1ccccc1)C1=C(O)C(Cc2ccccc2)NC1=O (stereo not given) | -1.27% (active) | 15.4% | 45.7% | 16.7% | 3.86% (active) | -9.07% (active) | -15.4% (active) | -28.9% (active) | 8.26% (active) | -71.8% (active)
17 | CCCCCCCC(=O)SCC/C=C/[C@@H]1CC(=O)NCc2cccc(n2)C2=N[C@@](C)(CS2)C(=O)N[C@@H](C(C)C)C(=O)N1 | 41.7% | 68.9% | 15.6% | 12.3% | 20% | 38% | -1.71% (active) | 15.4% | 54% | -41.6% (active)
18 | Cn1ncc(Cl)c1-c1cc(C(=O)N[C@H](CN)Cc2ccc(F)c(F)c2)oc1Cl | 11.3% | 11.8% | 18.8% | -49.4% (active) | 2.97% (active) | -58.5% (active) | -66.7% (active) | -53.4% (active) | -46.7% (active) | -77.9% (active)
19 | CC1=CC2c3oc(-c4ccccc4)c(C(=O)c4ccccc4)c3CNC2C=C1 (stereo not given) | 95% | 83.8% | 94.6% | 74.5% | 100% | 97.5% | 57.7% | 74.2% | 111% | 109%
20 | Cc1ccc(NC(=O)c2ccc(CN3CC[C@H](N(C)C)C3)c(C(F)(F)F)c2)cc1Nc1nccc(-c2cncnc2)n1 | 13.2% | 12.9% | 26.2% | -0.939% (active) | 4.17% (active) | -84.7% (active) | -29.7% (active) | 1.73% (active) | -54.7% (active) | -55.5% (active)
21 | Cc1cc(Nc2cc(N3CCN(C)CC3)nc(/C=C/c3ccccc3)n2)n[nH]1 | 22.3% | 17.7% | 29.5% | -19.7% (active) | 5.31% (active) | -60.5% (active) | -12.4% (active) | -25% (active) | -94.3% (active) | -63.2% (active)
22 | Cc1ccsc1C(NC(=O)c1ccccc1)c1cc(Cl)c2cccnc2c1O (stereo not given) | 28.1% | 38.5% | 32% | 15% | 7.44% (active) | 35% | 9.39% (active) | 14.3% | 18.2% | 11.7%
23 | CC(C)=CCc1cc2c(cc1O)C1=C(C(=O)C3=C(NCCS3(=O)=O)C1=O)C(C=C(C)C)O2 (stereo not given) | 25.7% | 57.9% | 11.4% | 25.3% | 17.7% | 115% | -4.35% (active) | 65.8% | 58.7% | 29.4%
24 | Nc1cc2c(cc1Br)-c1c(C(=O)O)cccc1C2O (stereo not given) | 87.2% | 100% | 107% | 95.9% | 99.4% | 125% | 96.5% | 91.7% | 98.8% | 96.3%
25 | COCc1c(-c2ccc(NC(=O)Nc3cc(C(F)(F)F)ccc3F)c(F)c2)c2c(N)ncnn2c1CN1CCOCC1 | -53.4% (active) | -7.25% (active) | -17% (active) | -58.9% (active) | -47.2% (active) | -32.8% (active) | -55.3% (active) | -18.8% (active) | -43.5% (active) | -88.8% (active)
26 | COc1cc(OC)c(/C=C/S(=O)(=O)Cc2ccc(OC)c(NCC(=O)O)c2)c(OC)c1 | 31.9% | 61.1% | 47.1% | 12.6% | 1.56% (active) | 43.9% | -18% (active) | 9.08% (active) | 21.9% | -62.1% (active)

From PubChem BioAssay (NCI)
